The source made the active and inactive calls. A call without a number means that no potency is given here. The call rests on the fitted dose curve; in most records, active means well fitted curve in the direction sought with a large enough effect in the repeat runs; inconclusive means weak or mixed curves; inactive means flat fitted curve, though single readings scatter.
Potency means the concentration at half of the fitted maximal effect.

This test in a line: qHTS assay to test for compound auto fluorescence at 535 nm (green) in HepG2 cells (AID 720675). To be noted: green autofluorescence 485/535 nm, 1 h; series mostly up to 46 µM. A general note: qHTS replaces the single test concentration by a dilution series.
Take `CCC(=O)O[C@@H]1CC(=O)O[C@H](C)C/C=C/C=C/[C@H](O)[C@H](C)C[C@H](CC=O)[C@H](O[C@@H]2O[C@H](C)[C@@H](O[C@H]3C[C@@](C)(O)[C@@H](OC(=O)CC)[C@H](C)O3)[C@H](N(C)C)[C@H]2O)[C@H]1OC`: the Potency entry was “inactive”. To `CCCCC(=O)OCC(=O)[C@]1(O)Cc2c(O)c3c(c(O)c2[C@@H](O[C@H]2C[C@H](NC(=O)C(F)(F)F)[C@H](O)[C@H](C)O2)C1)C(=O)c1c(OC)cccc1C3=O` belongs “inactive”; to `[O]=[Bi][O][Bi]=[O]`, “inactive”.

Take `CC[C@@]1(O)C[C@H](O[C@H]2C[C@H](N(C)C)[C@H](O[C@H]3C[C@H](O)[C@H](O[C@H]4CCC(=O)[C@H](C)O4)[C@H](C)O3)[C@H](C)O2)c2c(cc3c(c2O)C(=O)c2c(O)cccc2C3=O)[C@H]1C(=O)OC`: the Potency entry is “inactive”. Consider `CC(C)N=c1cc2n(-c3ccc(Cl)cc3)c3ccccc3nc-2cc1Nc1ccc(Cl)cc1`, for which the Potency result is “inactive”.

As for `CC(=C\c1ccccc1)/C=C1/SC(=S)N(CC(=O)O)C1=O`, the Potency result was “inactive”. For `CO[C@H]1C[C@H](O[C@@H]2/C(C)=C/C[C@@H]3C[C@@H](C[C@]4(CC[C@H](C)[C@@H](C5CCCCC5)O4)O3)OC(=O)[C@@H]3C=C(C)/C(=N/O)[C@H]4OC/C(=C\C=C\[C@@H]2C)[C@]43O)O[C@@H](C)[C@@H]1O` the value was “inactive”. As for `CC(C)(C)c1ccc(CN2CCN(C(c3ccccc3)c3ccc(Cl)cc3)CC2)cc1` (stereo not drawn), the Potency entry is “inactive”. Consider `CCCCCCCCCCCCCC[n+]1ccc(C)cc1`, for which the Potency result is “inactive”. For `Cc1cc(Nc2ccccc2C(=O)O)ccc1Cl` the value was “inactive”; for `CN1CCN(CCC=C2c3ccccc3Sc3ccc(S(=O)(=O)N(C)C)cc32)CC1`, “inactive”; for `CCC(=O)c1ccc2c(c1)N(CCCN1CCN(CCO)CC1)c1ccccc1S2`, “inactive”.

Turning to `CC1CCCC1`, the Potency result is “inactive”. To `O=C(O)c1c(Cl)c(Cl)c(Cl)c(Cl)c1-c1c2cc(I)c(=O)c(I)c-2oc2c(I)c(O)c(I)cc12` belongs “inactive”.

Regarding `C=C1C(=O)O[C@H]2[C@H]1CC/C(C)=C\CC[C@@]1(C)O[C@@H]21`, the Potency result is “inactive”. For `C#C[C@]1(O)CC[C@H]2[C@@H]3CCC4=C/C(=N/O)CC[C@@H]4[C@H]3CC[C@@]21CC` the value was “inactive”; for `Cc1cccc(C)c1Nc1ncccc1C(=O)O`, “inactive”. For `C=Cc1c(C)c2cc3nc(cc4[nH]c(cc5nc(cc1[nH]2)C(C)=C5CCC(=O)OC)c(CCC(=O)O)c4C)[C@@]1(C)C3=CC=C(C(=O)OC)[C@H]1C(=O)OC` the value was “inactive”; for `O=C1CSC2(CCN(CCCN3c4ccccc4Sc4ccc(Cl)cc43)CC2)N1`, “inactive”; for `Cc1ccccc1`, “inactive”. `CC(C)[C@@H](C)/C=C/[C@@H](C)[C@H]1CC[C@H]2/C(=C/C=C3\C[C@@H](O)CC[C@@H]3C)CCC[C@]12C`: the Potency result is “inactive”. To `CCCCC(C)(O)C/C=C/[C@H]1[C@H](O)CC(=O)[C@@H]1CCCCCCC(=O)OC` (stereo partly drawn) belongs “inactive”.

Turning to `CC(=O)Nc1ccc(NC(=S)NC(=O)c2ccc(C(C)(C)C)cc2)cc1`, the Potency result was “inactive”. As to `CC1(C)S[C@@H]2[C@H](NC(=O)C3(N)CCCCC3)C(=O)N2[C@H]1C(=O)O`, the Potency result is “inactive”. With `CCCCCCCC(=O)CC[C@@H]1[C@@H](C/C=C\CCCC(=O)OC(C)C)[C@@H](O)C[C@H]1O`, the Potency result was “inactive”. As to `COc1ccc(C[C@H](C)NC[C@@H](O)c2ccc(O)c(NC=O)c2)cc1`, the Potency entry was “inactive”. To `C#C[C@]1(O)CC[C@H]2[C@@H]3CCC4=C(CCC(=O)C4)[C@H]3CC[C@@]21C` belongs “inactive”. To `CO[C@@H]1[C@@H](O[C@@H]2O[C@H](C)[C@@H](O[C@H]3C[C@@](C)(O)[C@@H](OC(=O)CC(C)C)[C@H](C)O3)[C@H](N(C)C)[C@H]2O)[C@@H](CC=O)C[C@@H](C)C(=O)/C=C/C2OC2C[C@@H](C)OC(=O)C[C@H]1OC(C)=O` (stereo partly drawn) belongs “inactive”; to `CCN(CC)CCOc1ccc(-c2nc3cc(Cl)ccc3s2)cc1`, “inactive”. To `OCC(O)CO` belongs “inactive”.

As for `Cc1cc2nc3c(=O)[nH]c(=O)nc-3n(C[C@H](O)[C@H](O)[C@H](O)COP(=O)(O)OP(=O)(O)OC[C@H]3O[C@@H](n4cnc5c(N)ncnc54)[C@H](O)[C@@H]3O)c2cc1C`, the Potency is 14.1 µM (active). To `CNC(C)[C@@H]1CC[C@@H](N)[C@@H](O[C@H]2[C@H](O)[C@@H](O[C@H]3OC[C@](C)(O)[C@H](NC)[C@H]3O)[C@H](N)C[C@@H]2N)O1` (stereo partly drawn) belongs “inactive”; to `NC(=O)OC[C@@H]1[C@H](NC(=O)/C(=N\OCC(=O)O)c2csc(N)n2)C(=O)N1S(=O)(=O)O`, “inactive”.

The values above are taken from PubChem BioAssay (Tox21).
